One test has as its system Klebsiella pneumoniae. Particulars: Concentration 32 ug.mL-1; ASSAY_TEST Inhibition of Bacterial Growth; detection method Absorption (OD600); MEDIA CAMHB; plate type 384well; NBS; CORNING #3640; time 18 hr.
For the next test, the system named is Candida albicans. Particulars: 32 ug/mL.
In a further test the test system is Cryptococcus neoformans. Particulars: Concentration 32 ug.mL-1; ASSAY_TEST Inhibition of Fungal Growth; detection method Resazurin; Absorption (OD600-OD570); plate type 384well; NBS; CORNING #3640. For orientation: Resazurin is reduced to fluorescent resorufin, in cell work by metabolically active cells.

Measured potencies and affinities stand elsewhere.

The Inhibition is the change of the read-out against control, counted positive when it falls. For the molecule `O=C(N/N=C1/C2C[C@H]3C(C2C(=O)O)[C@@H]13)c1ccncc1` (stereo not given in full), the results for the Inhibition with Klebsiella pneumoniae, in the test on Candida albicans and in the test with Cryptococcus neoformans were 8.85%, 0.22% and -16.35%, respectively.
For `O=C(NN=CC[C@@H]1[C@@H](COC2CCCCO2)[C@H](OC2CCCCO2)C[C@@H]1O)c1ccncc1` (stereo not given in full), in that order: 4.99%, 1.39% and -44.06%.
As for `COC(=O)CCCCCC[C@@H]1[C@@H](/C=N/NC(=O)c2ccncc2)[C@H](OC(=O)c2ccccc2)C[C@@H]1O`, the Inhibition with Klebsiella pneumoniae is 15.74%; in the test on Candida albicans it was 0.87%; in the test with Cryptococcus neoformans, -95.25%.
In the same order, the values of `O=C(N/N=C1/C[C@H]2[C@H](CO)[C@@H]1C[C@@H]2Cl)c1ccncc1` are 18.7%, 2.15% and -80.47%.
In the same order, the values of `O=C(ON/N=C/[C@@H]1[C@@H]2C[C@H](Cl)[C@H]1C[C@H]2O)c1ccncc1` are 14.1%, 5.82% and -97.88%.
As to `O=C(N/N=C/COc1cccc(Cl)c1)c1ccncc1`, the Inhibition in the test with Klebsiella pneumoniae was 5.99%; in the test with Candida albicans, 1.44%; with Cryptococcus neoformans, -88.39%.
In the same order, the values of `O=C(NN=C[C@H]1[C@H]2CC(O)OC[C@H]2C[C@H]1O)c1ccncc1` (stereo not given in full) are 2.56%, 3.89% and -80.47%.
For `O=C(N/N=C/[C@@H]1C[C@H](CO)[C@@H]2CCC[C@@H]21)c1ccncc1`, in that order: 17.88%, 0.02% and -36.93%.
In the same order, the values of `CC(C)(C)[Si](C)(C)O[C@H](/C=C/[C@@H]1[C@@H](CC=NNC(=O)c2ccncc2)[C@@H](O)C[C@H]1O[Si](C)(C)C(C)(C)C)CCc1ccccc1` are 11.71%, 0.84% and -66.75%.
Consider `O=C(N/N=C/C[C@@H]1[C@@H](/C=C/[C@@H](O)COc2ccccc2)[C@H](O)C[C@@H]1O)c1ccncc1`, for which the Inhibition in the test with Klebsiella pneumoniae was 13.01%; in the test on Candida albicans it was 0.82%; in the test on Cryptococcus neoformans it was -89.18%.

(Values after ChEMBL document CHEMBL4513156, “CO-ADD screening of NCPRI (Romania) compounds”.)
